Test results taken from PubChem BioAssay AID1159580 (chemical genetic matrix, 2015).
Screen size: about 5,500 compounds; about 2,000 (36%) were called active. Roughly 18% stayed inconclusive and do not appear here. Cut-off read from the data, not from the text of the source: active = normalized growth mostly below about 0.91 (no sharp cut-off); inconclusive = no clear call, values can overlap the other calls; inactive = mostly above about 0.92. The list shows a part of the results.

Assay: chemical genetic growth profiling, strain panel (AID 1159580);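 note: tested at 20 µM; growth read once vehicle control cultures reached saturation at 30 °C; 1 = growth at the plate median or of vehicle wells; lower values mean less growth of the strain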
Conditions: growth OD

Measured: normalized growth

O=C(O)CCCCC1SCC2NC(=O)NC21 (centres undefined)
inactive: S. cerevisiae deletion strains, locus YJL187C, strain SWE1, hits give low values 0.991 | S. cerevisiae deletion strains, locus YJR043C, strain POL32, hits give low values 0.971 | S. cerevisiae deletion strains, locus YJR066W, strain TOR1, hits give low values 0.983 | S. cerevisiae deletion strains, locus YKL009W, strain mrt4, hits give low values 0.994 | S. cerevisiae deletion strains, locus YKL068W, hits give low values 1.01 | S. cerevisiae deletion strains, locus YKL085W, strain MDH1 (second series), hits give low values 1.01 | S. cerevisiae deletion strains, locus YKL085W, strain MDH1, hits give low values 1.01 | S. cerevisiae deletion strains, locus YKL160W, strain elf1, hits give low values 1 | S. cerevisiae deletion strains, locus YKL190W, strain CNB1, hits give low values 1.03 | S. cerevisiae deletion strains, locus YKR001C, strain vps1, hits give low values 1 | S. cerevisiae deletion strains, locus YKR026C, strain gcn3, hits give low values 0.982 | S. cerevisiae deletion strains, locus YKR091W, strain srl3, hits give low values 0.992 | S. cerevisiae deletion strains, locus YLL001W, strain dnm1, hits give low values 0.989 | S. cerevisiae deletion strains, locus YLL026W, hits give low values 0.982 | S. cerevisiae deletion strains, locus YLL041C, strain sdh2, hits give low values 0.977 | S. cerevisiae deletion strains, locus YLR027C, strain aat2, hits give low values 0.994 | S. cerevisiae deletion strains, locus YLR039C, strain RIC1, hits give low values 1.06 | S. cerevisiae deletion strains, locus YLR058C, strain SHM2, hits give low values 1.01 | S. cerevisiae deletion strains, locus YLR102C, strain apc9, hits give low values 0.998 | S. cerevisiae deletion strains, locus YLR113W, strain HOG1, hits give low values 0.991 | S. cerevisiae deletion strains, locus YLR221C, strain rsa3, hits give low values 1.01 | S. cerevisiae deletion strains, locus YLR258W, strain gsy2, hits give low values 0.995 | S. cerevisiae deletion strains, locus YLR262C, strain YPT6 (second series), hits give low values 0.992 | S. cerevisiae deletion strains, locus YLR262C, strain YPT6, hits give low values 1.02 | S. cerevisiae deletion strains, locus YLR268W, strain sec22, hits give low values 0.99 | S. cerevisiae deletion strains, locus YLR320W, strain mms22, hits give low values 0.999 | S. cerevisiae deletion strains, locus YLR330W, strain CHS5, hits give low values 1.01 | S. cerevisiae deletion strains, locus YLR342W, strain FKS1 (second series), hits give low values 1 | S. cerevisiae deletion strains, locus YLR342W, strain FKS1, hits give low values 0.972 | S. cerevisiae deletion strains, locus YLR357W, strain rsc2, hits give low values 0.962 | S. cerevisiae deletion strains, locus YLR370C, strain arc18, hits give low values 0.998 | S. cerevisiae deletion strains, locus YLR371W, strain rom2, hits give low values 1.02 | S. cerevisiae deletion strains, locus YLR384C, strain iki3, hits give low values 0.985 | S. cerevisiae deletion strains, locus YLR418C, strain cdc73, hits give low values 1.02 | S. cerevisiae deletion strains, locus YML016C, strain PPZ1, hits give low values 1.01 | S. cerevisiae deletion strains, locus YML032C, strain rad52, hits give low values 0.983 | S. cerevisiae deletion strains, locus YML120C, strain ndi1, hits give low values 0.976 | S. cerevisiae deletion strains, locus YML124C, strain tub3, hits give low values 0.996 | S. cerevisiae deletion strains, locus YMR058W, strain fet3, hits give low values 0.984 | S. cerevisiae deletion strains, locus YMR078C, strain ctf18, hits give low values 1.02 | S. cerevisiae deletion strains, locus YMR125W, strain sto1, hits give low values 0.989 | S. cerevisiae deletion strains, locus YMR129W, hits give low values 0.997 | S. cerevisiae deletion strains, locus YMR205C, strain PFK2, hits give low values 1 | S. cerevisiae deletion strains, locus YMR223W, strain ubp8, hits give low values 1 | S. cerevisiae deletion strains, locus YMR231W, strain pep5, hits give low values 0.997 | S. cerevisiae deletion strains, locus YMR307W, strain GAS1, hits give low values 1.01 | S. cerevisiae deletion strains, locus YNL067W, strain RPL9B, hits give low values 1 | S. cerevisiae deletion strains, locus YNL071W, strain lat1, hits give low values 0.979 | S. cerevisiae deletion strains, locus YNL183C, strain NPR1, hits give low values 0.984 | S. cerevisiae deletion strains, locus YNL209W, strain ssb2, hits give low values 0.995 | S. cerevisiae deletion strains, locus YNL233W, strain BNI4, hits give low values 0.99 | S. cerevisiae deletion strains, locus YNL248C, strain rpa49, hits give low values 0.982 | S. cerevisiae deletion strains, locus YNL250W, strain rad50, hits give low values 1.01 | S. cerevisiae deletion strains, locus YNL271C, strain bni1, hits give low values 0.996 | S. cerevisiae deletion strains, locus YNL298W, strain CLA4, hits give low values 1 | S. cerevisiae deletion strains, locus YNL307C, strain MCK1, hits give low values 0.997 | S. cerevisiae deletion strains, locus YNL322C, strain KRE1 (second series), hits give low values 0.973 | S. cerevisiae deletion strains, locus YNR049C, strain mso1, hits give low values 0.978 | S. cerevisiae deletion strains, locus YNR052C, strain pop2, hits give low values 0.996 | S. cerevisiae deletion strains, locus YOL006C, strain TOP1, hits give low values 1.09 | S. cerevisiae deletion strains, locus YOL012C, strain htz1 1.05 | S. cerevisiae deletion strains, locus YOL147C, strain pex11, hits give low values 1 | S. cerevisiae deletion strains, locus YOR001W, strain rrp6, hits give low values 0.987 | S. cerevisiae deletion strains, locus YOR061W, strain CKA2, hits give low values 1 | S. cerevisiae deletion strains, locus YOR069W, strain VPS5, hits give low values 1.01 | S. cerevisiae deletion strains, locus YOR070C, strain gyp1, hits give low values 1 | S. cerevisiae deletion strains, locus YOR080W, strain dia2, hits give low values 0.978 | S. cerevisiae deletion strains, locus YOR083W, strain WHI5, hits give low values 0.992 | S. cerevisiae deletion strains, locus YOR106W, strain vam3, hits give low values 0.975 | S. cerevisiae deletion strains, locus YOR136W, strain idh2, hits give low values 0.986 | S. cerevisiae deletion strains, locus YOR144C, strain elg1, hits give low values 0.988 | S. cerevisiae deletion strains, locus YOR184W, strain ser1, hits give low values 0.956 | S. cerevisiae deletion strains, locus YOR231W, strain MKK1, hits give low values 1.01 | S. cerevisiae deletion strains, locus YOR265W, strain rbl2, hits give low values 1.01 | S. cerevisiae deletion strains, locus YOR270C, strain vph1, hits give low values 1.01 | S. cerevisiae deletion strains, locus YOR290C, strain snf2, hits give low values 0.977 | S. cerevisiae deletion strains, locus YOR316C, strain cot1, hits give low values 1 | S. cerevisiae deletion strains, locus YPL051W, strain arl3, hits give low values 1.01 | S. cerevisiae deletion strains, locus YPL078C, strain atp4, hits give low values 0.955 | S. cerevisiae deletion strains, locus YPL106C, strain sse1, hits give low values 0.994 | S. cerevisiae deletion strains, locus YPL240C, strain hsp82, hits give low values 0.98 | S. cerevisiae deletion strains, locus YPL241C, strain CIN2, hits give low values 1.01 | S. cerevisiae deletion strains, locus YPL256C, strain CLN2, hits give low values 1 | S. cerevisiae deletion strains, locus YPR119W, strain clb2, hits give low values 0.992 | S. cerevisiae deletion strains, locus YPR141C, strain kar3, hits give low values 1.01 | S. cerevisiae deletion strains, locus YPR163C, strain tif3, hits give low values 1.01 | S. cerevisiae deletion strains, locus YPR167C, strain met16, hits give low values 1 | S. cerevisiae deletion strains, strain wtn01, hits give low values 0.992 | S. cerevisiae strains, strain wild type, hits give low values 1.01
